A short description of experiment [1]: antimalarial activity against Dd2 strain (AID 2302;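 active = growth inhibition above 50% at the single 2 µM test dose, taken to imply half-maximal potency below 2 µM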;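 also: 0% = DMSO untreated growth and 100% = chloroquine plus artemisinin killed control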). The settings on record: P. falciparum Dd2 in RBCs, LDH growth readout, 72 h; at 2 µM; active compounds read high.
Experiment [2] in a line: HepG2 cytotoxicity, primary screen, cytotoxicity control for P. falciparum antimalarial project, cell-based, ATP luminescence (AID 2303;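 active = inhibition above 50%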;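 also: 0% = DMSO wells and 100% = digitonin-killed cells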). The settings on record: HepG2 viability, 24-48 h, at 10 µM, active compounds read high.
For experiment [3], the target named is L-lactate dehydrogenase (Plasmodium falciparum (isolate CDC / Honduras)) (UniProt Q27743). Briefly: PfLDH activity inhibition – cell lysate, 3D7 strain, counter-screen for P. falciparum growth inhibition project (AID 2304).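 Also: 0% = vehicle and 100% = reference inhibitor.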 The conditions noted are these: P. falciparum 3D7 crude extract, LDH APAD/NBT absorbance; at 2 µM; active compounds read high.
Chain of L-lactate dehydrogenase (Plasmodium falciparum (isolate CDC / Honduras)) (Q27743 whole entry, looked up): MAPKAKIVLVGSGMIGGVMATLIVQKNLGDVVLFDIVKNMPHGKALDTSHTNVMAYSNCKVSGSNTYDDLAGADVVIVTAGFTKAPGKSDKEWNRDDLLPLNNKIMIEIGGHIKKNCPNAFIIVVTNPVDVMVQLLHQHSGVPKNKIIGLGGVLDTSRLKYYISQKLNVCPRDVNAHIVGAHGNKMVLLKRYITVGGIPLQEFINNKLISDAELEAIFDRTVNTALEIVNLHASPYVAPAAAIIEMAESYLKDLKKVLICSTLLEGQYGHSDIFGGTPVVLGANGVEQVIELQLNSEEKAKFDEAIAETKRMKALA
Experiment [4] in a line: inhibition of 3D7 malaria parasite growth – strain 3D7 (AID 2306).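 Also: 0% = DMSO wells and 100% = chloroquine plus artemisinin control wells.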 The settings on record: P. falciparum 3D7 erythrocytic growth, LDH absorbance, 72 h; at 2 µM; active compounds read high.
Experiment [5] has as its target Calcium-dependent protein kinase 1 (Plasmodium falciparum (isolate 3D7)) (UniProt P62344). Description: PfCDPK1 kinase inhibitors, biochemical, TCAMS library (AID 1159585; cut-off not given, nearly all actives have IC50 up to about 0.98 µM;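 also: inhibitors leave more ATP so luminescence rises with inhibition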). The conditions noted are these: recombinant PfCDPK1, Kinase-Glo ATP depletion luminescence.
For experiment [6], the target named is Plasmodium falciparum protein kinase 6 (PK6, PF3D7_1337100) (UniProt Q8IDW1). Description: PfPK6 kinase inhibitors, biochemical, TCAMS library (AID 1159586). The conditions noted are these: recombinant PfPK6, Kinase-Glo ATP depletion luminescence.
Chain of Plasmodium falciparum protein kinase 6 (PK6, PF3D7_1337100) (Q8IDW1 1-305): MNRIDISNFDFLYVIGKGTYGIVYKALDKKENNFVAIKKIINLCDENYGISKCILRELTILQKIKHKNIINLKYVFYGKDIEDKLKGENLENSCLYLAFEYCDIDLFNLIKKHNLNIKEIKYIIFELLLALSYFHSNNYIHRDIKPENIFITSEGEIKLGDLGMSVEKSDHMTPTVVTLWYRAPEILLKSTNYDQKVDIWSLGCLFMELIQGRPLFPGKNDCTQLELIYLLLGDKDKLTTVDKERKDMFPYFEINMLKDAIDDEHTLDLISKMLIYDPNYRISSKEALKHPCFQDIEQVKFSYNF
Experiment [7] has as its target Protein kinase 7 (PK7), Plasmodium falciparum 3D7 (PF3D7_0213400) (UniProt Q7YTF7). Description: inhibition of Plasmodium PK7 catalytic activity – biochemical, TCAMS antimalarial set, Kinase-Glo luminescence (AID 1159587). The settings on record: recombinant PfPK7, Kinase-Glo ATP depletion luminescence.
Experiment [8] concerns the target Calcium-dependent protein kinase 4 (Plasmodium falciparum (isolate 3D7)) (UniProt Q8IBS5). Briefly: PfCDPK4 kinase inhibitors, biochemical, TCAMS library (AID 1159588; cut-off not given, nearly all actives have IC50 up to about 0.91 µM). The settings on record: recombinant PfCDPK4, Kinase-Glo ATP depletion luminescence.

Values without a mark were called inactive. For some of these results: Measured potencies and affinities stand elsewhere. Active and inactive are the calls of the source. Unless noted, no rule for the calls is given here.

Chain of Calcium-dependent protein kinase 1 (Plasmodium falciparum (isolate 3D7)) (P62344 whole entry, looked up): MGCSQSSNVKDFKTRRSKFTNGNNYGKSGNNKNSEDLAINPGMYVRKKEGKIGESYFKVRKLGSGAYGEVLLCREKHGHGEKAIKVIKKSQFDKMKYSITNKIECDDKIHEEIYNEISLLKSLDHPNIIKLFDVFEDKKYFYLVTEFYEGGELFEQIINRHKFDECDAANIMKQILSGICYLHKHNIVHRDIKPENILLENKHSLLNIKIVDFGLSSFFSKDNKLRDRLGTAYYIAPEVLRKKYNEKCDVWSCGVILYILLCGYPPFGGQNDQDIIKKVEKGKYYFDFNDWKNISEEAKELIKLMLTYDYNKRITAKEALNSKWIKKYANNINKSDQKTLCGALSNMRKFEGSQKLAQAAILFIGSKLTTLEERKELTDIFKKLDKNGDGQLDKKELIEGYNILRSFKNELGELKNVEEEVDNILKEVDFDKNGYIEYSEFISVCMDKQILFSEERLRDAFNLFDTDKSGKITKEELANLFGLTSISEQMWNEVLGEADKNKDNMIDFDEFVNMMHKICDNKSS
Chain of Calcium-dependent protein kinase 4 (Plasmodium falciparum (isolate 3D7)) (Q8IBS5 whole entry, looked up): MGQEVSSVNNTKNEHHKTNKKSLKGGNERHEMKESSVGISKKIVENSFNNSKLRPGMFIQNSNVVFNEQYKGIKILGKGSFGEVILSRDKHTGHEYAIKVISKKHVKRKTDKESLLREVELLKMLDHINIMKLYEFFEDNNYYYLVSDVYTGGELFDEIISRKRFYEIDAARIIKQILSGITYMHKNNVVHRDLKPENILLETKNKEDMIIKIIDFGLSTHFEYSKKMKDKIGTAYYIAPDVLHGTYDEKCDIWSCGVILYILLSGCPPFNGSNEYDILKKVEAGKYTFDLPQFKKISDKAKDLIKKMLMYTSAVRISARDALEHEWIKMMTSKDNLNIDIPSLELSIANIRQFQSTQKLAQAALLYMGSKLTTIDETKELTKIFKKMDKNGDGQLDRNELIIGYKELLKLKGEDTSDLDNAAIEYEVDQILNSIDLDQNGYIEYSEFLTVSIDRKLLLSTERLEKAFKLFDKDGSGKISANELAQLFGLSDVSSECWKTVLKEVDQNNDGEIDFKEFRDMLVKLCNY
Chain of Protein kinase 7 (PK7), Plasmodium falciparum 3D7 (PF3D7_0213400) (Q7YTF7 1-343): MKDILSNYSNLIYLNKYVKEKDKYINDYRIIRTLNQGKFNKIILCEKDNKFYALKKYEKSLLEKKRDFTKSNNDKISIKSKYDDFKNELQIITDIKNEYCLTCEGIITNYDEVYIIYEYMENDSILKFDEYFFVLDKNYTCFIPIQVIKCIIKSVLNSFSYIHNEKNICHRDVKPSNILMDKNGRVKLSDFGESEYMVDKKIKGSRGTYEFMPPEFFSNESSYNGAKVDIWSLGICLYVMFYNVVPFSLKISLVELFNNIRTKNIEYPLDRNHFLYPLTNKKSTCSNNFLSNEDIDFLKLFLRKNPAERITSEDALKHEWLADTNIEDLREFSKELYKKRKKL

`Nc1nc(N)c2c(ccc3c2ccn3CC2CC2)n1`: the figures for the growth inhibition in experiment [1] and in experiment [4] were 3% and 96% (active), respectively. The inhibition was 46% in experiment [2] and -4% in experiment [3]. In addition, the result in experiment [5], in experiment [6], in experiment [7] and in experiment [8] was inactive.

Turning to `Cc1cccc(NC(=O)NCc2ccccc2)n1`, the growth inhibition in experiment [1] was 2%; in experiment [4] it was 97% (active). Besides, the inhibition in experiment [2] was 14%; in experiment [3], -2%. The result in experiment [5], in experiment [6], in experiment [7] and in experiment [8] was inactive.

Regarding `O=C(Nc1cccc(CN2CCCN(Cc3cccc(Cl)c3)CC2)c1)c1ccc(Br)cc1`, the growth inhibition in experiment [1] was 16%; in experiment [4], 92% (active). Besides, the inhibition was 38% in experiment [2] and 1% in experiment [3]. Also, the outcome in experiment [5], in experiment [6], in experiment [7] and in experiment [8] was inactive.

Consider `CCOc1ccccc1C=CC(=O)Nc1ccc2nc(N3CCN(C)CC3)cc(C)c2c1`, for which the growth inhibition in experiment [1] was 91% (active); in experiment [4], 102% (active). The inhibition in experiment [2] is 16%; in experiment [3], -1%. The result in experiment [5], in experiment [6], in experiment [7] and in experiment [8] was inactive.

`COc1ccccc1CNC(=O)c1cc(Br)cc(N2CCN(c3ccncc3)CC2)c1`: the growth inhibition was 76% (active) in experiment [1] and 95% (active) in experiment [4]. Besides, the inhibition in experiment [2] was 43%; in experiment [3], 0%. Besides, the outcome in experiment [5], in experiment [6], in experiment [7] and in experiment [8] was inactive.

For `O=S(=O)(c1ccccc1Cl)N1CCCCC(c2ccc(C(F)(F)F)cc2)=N1`, the growth inhibition in experiment [1] is 72% (active); in experiment [4], 86% (active). Moreover, the inhibition in experiment [2] was 22%; in experiment [3] it was 4%. Moreover, the result in experiment [5], in experiment [6], in experiment [7] and in experiment [8] was inactive.

As for `N#Cc1ccc(-n2cc(C(=O)Nc3ccc4c(c3)CCN(C3CCC3)CC4)c(C(F)(F)F)n2)cc1`, the growth inhibition in experiment [1] is 99% (active); in experiment [4] it was 102% (active). The inhibition in experiment [2] is 37%; in experiment [3] it was -2%. In addition, the result in experiment [5], in experiment [6], in experiment [7] and in experiment [8] was inactive.

Regarding `C=CCc1cc(Cc2cnc(N)nc2N)cc(CCC)c1O`, the growth inhibition in experiment [1] is 2%; in experiment [4] it was 90% (active). For the same molecule, the inhibition is 54% (active) in experiment [2] and -1% in experiment [3]. The result in experiment [5], in experiment [6], in experiment [7] and in experiment [8] was inactive.

`COc1c(C2CCN(CCCCNC(=O)c3ccc(-c4ccc(C#N)cc4)nc3)CC2)ccc2c1CCCC2`: the growth inhibition was 67% (active) in experiment [1] and 95% (active) in experiment [4]. Also, the inhibition in experiment [2] is 54% (active); in experiment [3] it was -2%. The result in experiment [5], in experiment [6], in experiment [7] and in experiment [8] was inactive.

For `CCC(C)c1ccc(NC(=O)c2ccc(S(=O)(=O)Nc3ccc(OC)c(N4CCN(CC5CC5)CC4)c3)cc2)cc1` (stereo not given), the growth inhibition is 17% in experiment [1] and 94% (active) in experiment [4]. For the same molecule, the inhibition in experiment [2] is 24%; in experiment [3], -2%. For the same molecule, the outcome in experiment [5], in experiment [6], in experiment [7] and in experiment [8] was inactive.

In the case of `CCc1ccc(NC(=O)c2ccc(CN3CCCN(CCC(C)C)CC3)cc2)cc1`, the growth inhibition is 25% in experiment [1] and 96% (active) in experiment [4]. The inhibition was 48% in experiment [2] and -7% in experiment [3]. In addition, the outcome in experiment [5], in experiment [6], in experiment [7] and in experiment [8] was inactive.

`COc1ccc(CC(=O)NC(CCN2CCC3(CCc4ccccc43)CC2)c2ccc(Cl)c(Cl)c2)cc1` (stereo not given): the growth inhibition is 75% (active) in experiment [1] and 90% (active) in experiment [4]. Further, the inhibition in experiment [2] was 28%; in experiment [3] it was -1%. Moreover, the result in experiment [5], in experiment [6], in experiment [7] and in experiment [8] was inactive.

For `O=C(Nc1cccc(F)c1)N(Cc1ccc(-c2ccc(CN3CCNCC3)cc2)cc1)C1CCN(Cc2ccccc2)CC1`, the growth inhibition in experiment [1] was 53% (active); in experiment [4] it was 101% (active). Besides, the inhibition in experiment [2] is 18%; in experiment [3] it was 0%. In addition, the result in experiment [5], in experiment [6], in experiment [7] and in experiment [8] was inactive.

Regarding `COCCCNC(=O)[C@H]1CNCCN1C(=O)c1ccccc1`, the figures for the growth inhibition in experiment [1] and in experiment [4] were 95% (active) and 97% (active), respectively. Besides, the inhibition in experiment [2] is 53% (active); in experiment [3], -2%. Moreover, the result in experiment [5], in experiment [6], in experiment [7] and in experiment [8] was inactive.

With `Cc1ccc(Nc2nc3cc(N(C)c4ccnc(Nc5cccc(CS(C)(=O)=O)c5)n4)ccc3o2)cc1`, the figures for the growth inhibition in experiment [1] and in experiment [4] were 16% and 90% (active), respectively. The inhibition is -19% in experiment [2] and 3% in experiment [3]. Besides, the result in experiment [5], in experiment [6], in experiment [7] and in experiment [8] was inactive.

In the case of `O=C(NC(c1ccccc1)c1ccccc1)C(c1cc2ccccc2o1)N1CCN(C(c2ccccc2)c2ccccc2)CC1` (stereo not given), the growth inhibition in experiment [1] is 78% (active); in experiment [4], 95% (active). The inhibition in experiment [2] and in experiment [3] was -1% throughout. For the same molecule, the outcome in experiment [5], in experiment [6], in experiment [7] and in experiment [8] was inactive.

In the case of `CCOc1cc(CC)ccc1C1CCN(CCN2CCC(NC(=O)c3ccc(-c4ccc(C#N)cc4)cc3)CC2)CC1`, the growth inhibition in experiment [1] was 71% (active); in experiment [4], 100% (active). Further, the inhibition in experiment [2] is 32%; in experiment [3], 6%. Moreover, the outcome in experiment [5], in experiment [6], in experiment [7] and in experiment [8] was inactive.

With `O=C1Nc2cccc3c2C1(CCCN1CCC(c2c[nH]c4cc(C(F)(F)F)ccc24)CC1)CCC3` (stereo not given), the growth inhibition was 37% in experiment [1] and 89% (active) in experiment [4]. Moreover, the inhibition in experiment [2] is 91% (active); in experiment [3] it was -2%. Also, the result in experiment [5], in experiment [6], in experiment [7] and in experiment [8] was inactive.

For `Cc1noc(C)c1-c1cccc(CNCc2cccc(-c3ccc(-c4nc5c(C)cccc5[nH]4)s3)c2)c1`, the growth inhibition in experiment [1] was 75% (active); in experiment [4], 102% (active). Besides, the inhibition in experiment [2] is 22%; in experiment [3], 1%. Moreover, the outcome in experiment [5], in experiment [6], in experiment [7] and in experiment [8] was inactive.

Consider `CCCCCN1CCC(NS(=O)(=O)c2cccc(C(=O)Nc3ccc(Cl)cc3)c2)CC1`, for which the results for the growth inhibition in experiment [1] and in experiment [4] were 29% and 88% (active), respectively. Besides, the values for the inhibition in experiment [2] and in experiment [3] were 24% and -3%, respectively. For the same molecule, the result in experiment [5], in experiment [6], in experiment [7] and in experiment [8] was inactive.

The values above are taken from PubChem BioAssay.
